# The entries come from a sample that favours hits as a whole.
# Pf Dd2 growth = blocks in vitro growth of P. falciparum Dd2; P. falciparum Dd2 growth, SYBR Green, 72 h; Potency, µM (highest dose often 28.9 µM), without a hit: at the top dose activity, negative = inhibition, usual class: inhibitors; hit rate 4.3% among 120,000; active = well fitted inhibition curve with a large enough effect;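 note: plate controls were DMSO vehicle for no effect and reference drug for full effect; nearly all actives have a fitted effect of over 65% in size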
#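 Readout: SYBR Green fluorescence, 485 nm excitation, 535 nm emission, after ~16 h lysis at 37C. Before that, Dd2-infected red cells (2.5% hematocrit) grew 72 h with compound, 29 uM top final concentration.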
# Starred values were filed as active, the others as inactive; i = inactive; [ ] = dose if it differs, or a comment. Potency is the fitted concentration of half-maximal effect.
SMILES,Pf Dd2 growth
CC1(c2ccccc2)N(Cc2ccccc2)C(=O)OC12CCN(Cc1cccnc1N)CC2 (stereo not drawn),-22%
CN(Cc1ccc(F)cc1)S(C)(=O)=O,7%[44.1 µM]
COCCC(=O)N1CCC2(CC1)NCCc1c2[nH]c2ccccc12,-19%
COC[C@@H]1[C@H](NC(=O)c2cnc(-c3cccnc3)nc2C)[C@@H]2CCO[C@H]12,-5%
Cc1cc(=O)n(CC(=O)Nc2cccc(F)c2)c(-c2ccccc2)n1,i
CC(C)(C)c1cc(C[C@@H]2CC[C@H](O)[C@@H](CN(CC3CC3)CC3CC3)O2)no1,4.5µM*
O=C1[C@@H]2C[C@@H](CN2Cc2ccnc3ccccc23)Oc2ccccc2N1CC1CC1,-13%[44.1 µM]
Cn1cc(CN2CCNc3cc(Nc4ccccc4)ncc3C2)cn1,i
CNC(=O)C(C)(C)N1CCC[C@H]1C(=O)NCCN1CCCCC1,24%[44.1 µM]
O=C(CSc1nc2ccccc2n1Cc1ccccc1)NCc1ccccc1,-26%
CCOc1ccc(N2CC(c3nc4ccccc4n3CC(C)C)CC2=O)cc1 (stereo not drawn),-4%
O=C(c1ccc(Cn2ccnc2)o1)N1CCCCCC1c1nnc(-c2ccccc2)o1 (stereo not drawn),i
C=CCn1c(-c2ccc(F)cc2)cn2cc(C(=O)N[C@@H](C)CO)nc2c1=O,-17%
Cc1c(C(=O)N2CC[C@](C)(O)[C@@H](O)C2)[nH]c2c(F)cccc12,-12%
O=C(c1nc2sccn2c1Br)N1CCC(n2cc[nH]c2=O)CC1,-18%
CCC(=O)N1Cc2ccccc2CC2(CCCN(CC3CCNCC3)C2)C1 (stereo not drawn),-2%
CC(Cc1ccc2c(c1)OCO2)CN1CCC(CO)(CN2CCCC2)CC1 (stereo not drawn),5µM*
COc1ccccc1-n1cc(-c2nc(C3CCOC3)no2)cn1 (stereo not drawn),-14%
CC(C)(C)C(=O)N1CCC(F)(c2nc(-c3ccncc3)no2)CC1,-16%
CC(C)(C)C1CCc2c(sc(NC(=O)C3c4ccccc4Oc4ccccc43)c2C(N)=O)C1 (stereo not drawn),13µM*
COc1ccc(-c2n[nH]c3c2CC(=O)N(c2ccccc2)C3)cn1,35%[44.1 µM]
O=C(Nc1cccc(F)c1)N1CCC(O)(c2csc(CN3CCc4ccccc4C3)n2)CC1,-3%
O=C1c2[nH]nc(-c3ccccc3O)c2C(c2cccc(OCc3ccccc3)c2)N1CCO (stereo not drawn),140%[5.79 µM]
COc1cncc(N2CC3(COCC(=O)N(Cc4cccc(OC(F)(F)F)c4)C3)C2)c1,i
CCn1cc(CN2CCCC(CNC(=O)c3cc(OC)cc(OC)c3)C2)c(C)n1 (stereo not drawn),-15%
SMILES,Pf Dd2 growth
Cc1ccc(C)c(S(=O)(=O)c2nnn3c2nc(N2CCOCC2)c2ccccc23)c1,-27%
COc1ccc2[nH]cc(CCNC(=O)C3N(C(C)C)C(=O)C34CCCC4)c2c1 (stereo not drawn),-5%
O=C(C1CCN(C(=O)N2CC3CC(C2)[C@H]2CCCC(=O)N2C3)CC1)N1CC=C(c2ccccc2)CC1 (stereo partly drawn),i
CCOc1ccc2c(c1)c(=O)c(S(=O)(=O)c1ccc(F)cc1)cn2CC(=O)Nc1ccccc1C,i
COc1cccc(C(=O)N2CCC3(CC2)NC(=O)N(Cc2ccccc2)C3=O)c1OC,8.9µM*
Cc1ccc2nc(-c3cccnc3)c(Nc3ccc(C(C)C)cc3)n2c1,18%
O=C1CC(c2ccccc2)N(C(=O)c2ccsc2)CCCCCN1 (stereo not drawn),-6%
O=C(Nc1ccc(Cl)cc1)c1nc2c(o1)CCN(Cc1cnc[nH]1)CC2,-11%[44.1 µM]
COCCN1C(=O)[C@H]2CN(Cc3ccc(F)c(F)c3)C[C@H]2C1=O,-2%
Cc1cn2nc(C(=O)NCCCc3ccccc3)cc2c(=O)[nH]1,7.9µM*
COc1ccc(NC(=O)c2sc3nc4c(c(-c5ccc(OC)cc5)c3c2N)C(=O)CC(C)(C)C4)cc1,1µM*
Cc1ccc(C(=O)NC2CCN(c3cnn(CC4CC4)c(=O)c3)CC2)cc1C,i
CCOC(=O)c1ccc(NC(=O)c2c(NCc3cccs3)sc3c2CCCCC3)cc1,10µM*
CCOC(=O)N1CCc2c(sc(NCc3cccs3)c2C(=O)Nc2cc(Cl)ccc2OC)C1,8.9µM*
C[S+](=O)([O-])N1CCC(Cn2ccc3c(N4CCOCC4)nc(-c4cccc5[nH]ncc45)cc32)CC1,i
O=C(NCc1ccccc1)c1noc(-c2ccc3c(c2)OCO3)n1,i

# Bioassay records (PubChem)
